# The panel holds about 79,000 compounds, 15% with a hit somewhere; the sample as a whole holds those more often. A number with no mark means an inactive call. Active and inactive are the calls of the source. Rule as the data show it: active = growth inhibition above about 70%; inactive = the rest.
# Assays:
# [1] = NCI Yeast Anticancer Drug Screen. Data for the rad52 strain (AID 147);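 also: 0% = growth of vehicle-treated control cultures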; conditions: S. cerevisiae rad52 mutant growth inhibition, hits give high values
# Outline: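 The repair-mutant yeast strain was incubated with compounds, then growth was read and inhibition derived relative to vehicle.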
# [2] = NCI Yeast Anticancer Drug Screen. Data for the wt1 strain (AID 149);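 also: 0% = growth of vehicle-treated wt1 cultures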; conditions: S. cerevisiae wt1 strain (SPY 50644) growth inhibition, hits give high values
# Outline: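 Compounds are added to wt1 yeast cultures. Growth is then measured. Inhibition is expressed relative to vehicle-treated controls.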
# [3] = NCI Yeast Anticancer Drug Screen. Data for the rad50EPP+ strain (AID 151);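 also: 0% = growth of vehicle-treated control cultures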; conditions: S. cerevisiae rad50 mutant strain, hits give high values
# Outline: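 Vehicle-normalised growth inhibition; rad50EPP+ yeast strain, altered in DNA damage repair, compound-treated.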
# [4] = NCI Yeast Anticancer Drug Screen. Data for the rad50 strain (AID 155);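 also: 0% = growth of vehicle-only cultures of the same strain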; conditions: S. cerevisiae rad50 strain growth inhibition, hits give high values
# Outline: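 Inhibition values express reduced yeast growth in compound-treated cultures relative to vehicle-treated controls.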
# [5] = NCI Yeast Anticancer Drug Screen. Data for the mec2-1 strain (AID 157); conditions: S. cerevisiae mec2-1 strain, hits give high values
# Outline: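 Mutant yeast (mec2-1) grown with compound; growth inhibition relative to vehicle control reported.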
# [6] = NCI Yeast Anticancer Drug Screen. Data for the rad14 strain (AID 159);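 also: 0% = growth of vehicle-treated control cultures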; conditions: S. cerevisiae rad14 strain growth inhibition, hits give high values
# Outline: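 A mutant yeast strain defective in DNA damage repair is treated with compound; inhibition of its growth is scored against untreated, vehicle-exposed cultures.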
# [7] = NCI Yeast Anticancer Drug Screen. Data for the sgs1 mgt1 strain (AID 161);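 also: 0% = growth of cultures given vehicle only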; conditions: S. cerevisiae sgs1 mgt1 strain, hits give high values
# Outline: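 Yeast cells carrying a defined DNA-repair defect were exposed to test compounds. Growth inhibition was measured relative to vehicle-treated controls.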
# [8] = NCI Yeast Anticancer Drug Screen. Data for the CLN2oe strain (AID 163);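 also: 0% = growth of vehicle-only control cultures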; conditions: S. cerevisiae CLN2oe strain, hits give high values
# Outline: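 Compounds are applied to yeast harbouring a defined cell-cycle control change; reduced growth compared with vehicle-treated controls gives the value.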
# [9] = NCI Yeast Anticancer Drug Screen. Data for the cln2 rad14 strain (AID 165);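 also: 0% = growth equal to vehicle treated cultures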; conditions: S. cerevisiae cln2 rad14 strain, hits give high values
# Outline: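 Readout is yeast growth inhibition versus vehicle-treated controls, using a strain with cln2 and rad14 alterations exposed to compound.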
# [10] = NCI Yeast Anticancer Drug Screen. Data for the bub3 strain (AID 167); conditions: S. cerevisiae bub3 mutant strain, hits give high values
# Outline: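 Steps: expose the mutant yeast strain to compound; grow alongside vehicle-treated cultures; measure growth; express inhibition against the vehicle cultures.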
# [11] = NCI Yeast Anticancer Drug Screen. Data for the wt2 strain (AID 169);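 also: 0% = growth of vehicle-treated yeast cultures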; conditions: S. cerevisiae wt2 strain growth inhibition, hits give high values
# Outline: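 Against vehicle-treated controls, the growth of yeast exposed to each compound was compared, and the inhibition was recorded.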
# [12] = NCI Yeast Anticancer Drug Screen. Data for the mlh1 strain (AID 171);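 also: 0% = growth of vehicle-treated control cultures of the same strain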; conditions: S. cerevisiae mlh1 strain growth inhibition, hits give high values
# Outline: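 Measured: yeast growth. Reference: vehicle-treated controls. Organism: strain with a defined alteration affecting DNA damage repair or cell cycle control, treated with compound.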
# [13] = NCI Yeast Anticancer Drug Screen. Data for the sgs1 strain (AID 173);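 also: 0% = growth of vehicle-only control cultures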; conditions: S. cerevisiae sgs1 mutant, hits give high values
# Outline: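 Each compound was added to cultures of the altered yeast strain. Growth was recorded, and inhibition was derived by comparison with vehicle controls.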
# [14] = NCI Yeast Anticancer Drug Screen. Data for the mlh1 rad18 strain (AID 175); conditions: S. cerevisiae mlh1 rad18 strain growth inhibition, hits give high values
# Outline: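 Genetically defined yeast (DNA repair-deficient) exposed to compounds; growth inhibition determined relative to vehicle.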
# [15] = NCI Yeast Anticancer Drug Screen. Data for the rad18 strain (AID 177); conditions: S. cerevisiae rad18 mutant growth inhibition, hits give high values
# Outline: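 Vehicle-treated cultures served as the baseline for scoring compound-induced growth inhibition in DNA-repair-mutant yeast.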
# [16] = at 5.0 µM (retest, dose inferred, filed as 0.5)
# [17] = at 50.0 µM (retest, dose inferred, filed as 5.0)
compound,measurement,setting,value
O=[N+]([O-])c1cccc2nc3ccccc3c(NCCC[N+]3([O-])CCCCC3)c12,growth inhibition,[1]; at 1.2 µM,20%
same,growth inhibition,[1]; at 3.7 µM,47%
same,growth inhibition,[1]; at 11.0 µM,80% (active)
same,growth inhibition,[1]; at 33.0 µM,90% (active)
same,growth inhibition,[1]; at 100.0 µM,94% (active)
same,growth inhibition,[2]; at 1.2 µM,1%
same,growth inhibition,[2]; at 3.7 µM,2%
same,growth inhibition,[2]; at 11.0 µM,4%
same,growth inhibition,[2]; at 33.0 µM,15%
same,growth inhibition,[2]; at 100.0 µM,46%
same,growth inhibition,[3]; at 1.2 µM,10%
same,growth inhibition,[3]; at 3.7 µM,36%
same,growth inhibition,[3]; at 11.0 µM,77% (active)
same,growth inhibition,[3]; at 33.0 µM,93% (active)
same,growth inhibition,[3]; at 100.0 µM,96% (active)
same,growth inhibition,[4]; at 1.2 µM,4%
same,growth inhibition,[4]; at 3.7 µM,16%
same,growth inhibition,[4]; [16],67%
same,growth inhibition,[4]; at 11.0 µM,47%
same,growth inhibition,[4]; at 33.0 µM,82% (active)
same,growth inhibition,[4]; [17],93% (active)
same,growth inhibition,[4]; at 50.0 µM,81.3% (active)
same,growth inhibition,[4]; at 100.0 µM,91% (active)
same,growth inhibition,[5]; at 1.2 µM,1%
same,growth inhibition,[5]; at 3.7 µM,8%
same,growth inhibition,[5]; [16],39%
same,growth inhibition,[5]; at 11.0 µM,35%
same,growth inhibition,[5]; at 33.0 µM,86% (active)
same,growth inhibition,[5]; [17],98% (active)
same,growth inhibition,[5]; at 50.0 µM,96% (active)
same,growth inhibition,[5]; at 100.0 µM,96% (active)
same,growth inhibition,[6]; at 1.2 µM,6%
same,growth inhibition,[6]; at 3.7 µM,28%
same,growth inhibition,[6]; at 11.0 µM,86% (active)
same,growth inhibition,[6]; at 33.0 µM,95% (active)
same,growth inhibition,[6]; at 100.0 µM,98% (active)
same,growth inhibition,[7]; [16],78% (active)
same,growth inhibition,[7]; [17],96% (active)
same,growth inhibition,[7]; at 50.0 µM,93.5% (active)
same,growth inhibition,[8]; at 1.2 µM,-2%
same,growth inhibition,[8]; at 3.7 µM,-5%
same,growth inhibition,[8]; at 11.0 µM,46%
same,growth inhibition,[8]; at 33.0 µM,85% (active)
same,growth inhibition,[8]; at 100.0 µM,94% (active)
same,growth inhibition,[9]; [16],95% (active)
same,growth inhibition,[9]; [17],98% (active)
same,growth inhibition,[9]; at 50.0 µM,97.1% (active)
same,growth inhibition,[10]; at 1.2 µM,-13%
same,growth inhibition,[10]; at 3.7 µM,-8%
same,growth inhibition,[10]; [16],-4%
same,growth inhibition,[10]; at 11.0 µM,34%
same,growth inhibition,[10]; at 33.0 µM,82% (active)
same,growth inhibition,[10]; [17],86% (active)
same,growth inhibition,[10]; at 50.0 µM,38.7%
same,growth inhibition,[10]; at 100.0 µM,87% (active)
same,growth inhibition,[11]; at 1.2 µM,0%
same,growth inhibition,[11]; at 3.7 µM,6%
same,growth inhibition,[11]; at 11.0 µM,25%
same,growth inhibition,[11]; at 33.0 µM,85% (active)
same,growth inhibition,[11]; at 100.0 µM,96% (active)
same,growth inhibition,[12]; at 1.2 µM,0%
same,growth inhibition,[12]; at 3.7 µM,2%
same,growth inhibition,[12]; at 11.0 µM,8%
same,growth inhibition,[12]; at 33.0 µM,28%
same,growth inhibition,[12]; at 100.0 µM,66%
same,growth inhibition,[13]; at 1.2 µM,40%
same,growth inhibition,[13]; at 3.7 µM,70% (active)
same,growth inhibition,[13]; at 11.0 µM,84% (active)
same,growth inhibition,[13]; at 33.0 µM,91% (active)
same,growth inhibition,[13]; at 100.0 µM,93% (active)
same,growth inhibition,[14]; [16],84% (active)
same,growth inhibition,[14]; [17],98% (active)
same,growth inhibition,[14]; at 50.0 µM,94.4% (active)
same,growth inhibition,[15]; at 1.2 µM,93% (active)
same,growth inhibition,[15]; at 3.7 µM,95% (active)
same,growth inhibition,[15]; at 11.0 µM,96% (active)
same,growth inhibition,[15]; at 33.0 µM,96% (active)
same,growth inhibition,[15]; at 100.0 µM,96% (active)
